Screens as filed in PubChem BioAssay.
The full list was thinned out, with hits kept by preference.
AmpC detergent – blocks E. coli AmpC beta-lactamase in detergent assay; P00811; AmpC hydrolysis of nitrocefin, absorbance 480 nm, 0.01% Triton; Potency, µM (doses to about 114 µM), without a hit: at the top dose activity change, negative = inhibition, usual class: inhibitors; 370,000 tested, 0.041% active; AID 485294;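 note: potency is the fitted concentration of half-maximal effect; 0% = no-compound wells and -100% = no-enzyme wells; nearly all actives have a fitted effect of over 25% in size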
Target sequence (P00811 whole entry, looked up): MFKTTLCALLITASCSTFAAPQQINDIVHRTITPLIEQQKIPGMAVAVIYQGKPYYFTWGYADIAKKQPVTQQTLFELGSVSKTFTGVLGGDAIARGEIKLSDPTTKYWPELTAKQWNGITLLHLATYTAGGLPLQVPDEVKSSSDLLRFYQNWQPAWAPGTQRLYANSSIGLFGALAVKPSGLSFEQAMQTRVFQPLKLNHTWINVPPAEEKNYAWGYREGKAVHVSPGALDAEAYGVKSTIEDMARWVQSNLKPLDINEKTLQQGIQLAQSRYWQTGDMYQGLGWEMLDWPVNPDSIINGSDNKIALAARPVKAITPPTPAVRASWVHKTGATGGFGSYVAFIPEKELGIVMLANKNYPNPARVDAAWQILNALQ
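20 mM phosphate pH 7.0 + 0.01% (detergent screen) or 0.0001% Triton X-100; 5.3 nM AmpC reagent; cpd preinc 15 min RT; nitrocefin (800 uM stock) to start; A480 q20 s × 4 min; Activity was normalised to no-enzyme and no-compound control wells.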
Shiga toxin inh – inhibitors of Shiga toxin in Vero cells; Vero cells, Shiga toxin protein synthesis inhibition reporter; inhibition, % at 38.7 µM; 290,000 tested, 9.2% active; in the data active = inhibition mostly above about 28%, no sharp cut-off; inactive = mostly below about 43%; note: 0% is about no effect
AmpC no deterg – blocks E. coli AmpC beta-lactamase in detergent-free assay; 330,000 tested, 0.52% active; P00811; AmpC nitrocefin hydrolysis, absorbance 480 nm, 0.0001% Triton; Potency, µM (titrated, usually from 57.1 µM), for inactives: top-dose activity change, negative = inhibition, most hits filed as inhibitors;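 note: potency is the fitted concentration of half-maximal effect; plate controls were no compound for no effect and no enzyme for full effect; nearly all actives have a fitted effect of over 20% in size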
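20 mM phosphate pH 7.0 + 0.01% (detergent screen) or 0.0001% Triton X-100; 5.3 nM AmpC reagent; cpd preinc 15 min RT; nitrocefin (800 uM stock) to start; A480 q20 s × 4 min; Activity was normalised to no-enzyme and no-compound control wells.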
SARS PLP yeast – inhibitors of SARS-CoV papain-like protease in yeast; 330,000 tested, 0.19% active; AID 485353; S. cerevisiae expressing SARS-CoV PLpro, growth rescue; Potency, µM (highest dose often 32.9 µM), for inactives: top-dose activity, positive = growth rescue, actives largely listed as activators; calls by dose curve; note: potency is the fitted concentration of half-maximal effect; 0% is about no effect; nearly all actives have a fitted effect of over 55% in size
AMA1-RON2 inh – disrupts binding of P. falciparum AMA1 to RON2 | AlphaScreen AMA1-biotinylated RON2 peptide binding | Potency, µM (series often up to 58.2 µM), for inactives: at the highest dose activity change, negative = inhibition, hits mostly inhibitors | 360,000 tested, 0.2% active | AID 720542;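 note: potency is the fitted concentration of half-maximal effect; 0% = vehicle wells and -100% = peptide control; nearly all actives have a fitted effect of over 45% in size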
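AMA1 (3D7) with his tag at 25 nM final met compounds first, then biotinylated RON2 peptide at 25 nM; detection used donor plus acceptor beads, 10 µg/mL apiece, read by AlphaScreen after 30 min at room temperature.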
Cycloheximide cs – counter-screen hit for Shiga toxin inhibitors, cycloheximide; cell reporter, cycloheximide protein synthesis inhibition counterscreen; max response, %; 300,000 tested, 12% active; AID 2314; in the data active = max response mostly above about 13%, no sharp cut-off; inactive = mostly below about 14%; note: read at 38.3 µM for the half of the compounds with a filed dose; 0% is about no effect
* = called active by the depositor; ? = inconclusive; · = no result given; [ ] = dose if it differs, or a comment. Unless noted, calls come from the whole dose curve; as a rule, active = well fitted curve in the direction sought with a large enough effect; inconclusive = small, poorly fitted or top-dose-only effect, or another doubt; inactive = no such curve, though single readings can be large; an effect the other way counts as inactive or inconclusive.

SMILES	AmpC detergent	Shiga toxin inh	AmpC no deterg	SARS PLP yeast	AMA1-RON2 inh	Cycloheximide cs
Cc1cc(C)cc(OCC(=O)O/N=C(\N)c2ccccc2Cl)c1	-7%	32	-36%	-6%	27%	16
CCC(C)NC(=O)Cc1ccc(-c2ccccc2)cc1 (centres undefined)	3%	16	-20%	-2%	-2%	23*
Clc1ccsc1-c1ccc2ccccc2n1	3%	107*	-26%	1%	55%	57*
CC(C)Oc1cccc(C(=O)C2CCCN(S(=O)(=O)C(C)C)C2)c1 (centres undefined)	1%	-9	67%	0%	16%	8
CS(=O)(=O)c1cnc2c(-c3ccsc3)cnn2c1N	-1%	66*	-12%	1%	-2%	38*
CCOC(=O)NC(=S)Nc1ccc(OC)cc1	2%	33	-22%	1%	23%	18*
c1ccc(C(c2ccccc2)c2ccn[nH]2)cc1	-3%	61*	-16%	-1%	-7%	19*
O=C(Nc1ccccc1Cl)c1ccccc1Cl	-3%	8	-4%	-1%	0%	14
Oc1ccccc1-c1ccn[nH]1	·	·	-14%	-1%	109%	·
Cc1cnc(NC(=O)CCc2ccccc2)s1	?	·	-17%	-3%	4%	25*
CC(C)(C)n1nnnc1C(c1ccc(F)cc1)N(Cc1ccc(F)cc1)Cc1ccco1 (centres undefined)	-4%	21	-22%	-20%	-4%	16*
CCOC(=O)C1=C(C)NC(C)=C(C(=O)OCC)C1c1ccc(OC)c(OC)c1	·	·	·	·	-3%	·
CCOC(=O)[C@]12CCC=C1N(Cc1ccc(Cl)cc1Cl)C(=O)[C@H](CC(=O)NCCC(C)C)C2	·	·	·	·	-7%	·
Cc1ccccc1S(=O)(=O)NC(=O)C1(C)CCN1C(=O)C/C=C/c1ccccc1 (centres undefined)	·	·	·	·	1%	·
COc1ccc(C(C)=O)cc1Cn1c(C)c(C(=O)NCc2ccc3c(c2)OCO3)sc1=O	·	·	·	·	1%	·
O=C(/C=C/c1ccco1)N1CCN(S(=O)(=O)c2ccc(F)c(F)c2F)CC1	?	-7	-7%	0%	0%	11
Cc1ccc(-c2nnn(CC(=O)N(Cc3ccccc3)C(C(=O)NC(C)(C)C)c3ccncc3)n2)o1 (centres undefined)	?	-6	107%	3%	-13%	-2
O=C(COC(=O)c1ccc(Cl)s1)c1cc2ccccc2o1	2%	-20	-55%	4%	9%	19
O=C(Nc1cc(Cl)ccc1Oc1ccccc1)c1cnccn1	?	-8	-15%	1%	15%	-3
C/C(=N\Nc1ccccn1)c1ccc(C#N)cc1	-10%	43*	-18%[11.4 µM]	-1%	-1%	25*
O=c1ccc2cc(S(=O)(=O)Nc3ccc(F)cc3)ccc2o1	-1%	-16	-27%	-4%	-2%	-2
CCOC(=O)c1cccc(NC(=O)CCS(=O)(=O)c2cccc3nsnc23)c1	?	12	7%	-8%	-4%	6
O=C(CC1CC2CCC1C2)Nc1nc(-c2ccccn2)cs1 (centres undefined)	-10%	78*	-41%	-15%	83%	46*
CC(C)(C)C(=O)c1c(N)[nH]c(C(=O)c2ccccc2)c1-c1ccc(C(F)(F)F)cc1	·	·	·	·	48%	·
COc1ccccc1/C=N/NC(=O)c1ccc(Br)cc1	6%	19	-45%	-2%	-7%	26*
SMILES	AmpC detergent	Shiga toxin inh	AmpC no deterg	SARS PLP yeast	AMA1-RON2 inh	Cycloheximide cs
Cc1cc(N2CCN(c3ccccn3)CC2)n2cc(-c3ccccc3)nc2n1	-10%	8	109%	-1%	?	-1
O=C(CCS(=O)(=O)c1ccccc1)N1CCCc2ccccc21	?	57*	2%	-4%	0%	19*
Nn1c(C2CCC2)nc2ccccc2c1=O	?	-6	-27%	3%	-4%	-3
CCCOc1ccc(-c2c(C(=O)N/N=C/c3ccc(OC)cc3)nnn2-c2nonc2N)cc1	-12%	15	-32%	4%	15%	1
CCOc1ccccc1C(=O)N(Cc1ccccc1F)C1CCS(=O)(=O)C1 (centres undefined)	4%	·	·	·	·	·
COc1ccc(OCCn2cnc3ccccc32)cc1	-11%	33*	-8%	-1%	-11%	9.5*
COc1cccc(/C=N/Nc2snc(SC)c2C#N)c1O	?	69*	-46%	-11%	-5%	72*
Clc1ccc(-c2nc(/C=N/N3CCOCC3)c3ccccn23)cc1	?	63	27%	1%	37%	30*
Cc1cc(Br)ccc1NC(=O)CCSc1ccccc1	2%	48*	-36%	-14%	-2%	16*
O=C(Nc1ccc(N2CCCC2)c(Cl)c1)c1ccccc1F	·	·	·	·	-7%	·
Cc1cccc(NC(=O)Nc2ccc(F)cc2)n1	-7%	63*	-16%	-1%	11%	17
CS(=O)(=O)Nc1ccc(C(=O)N2CC(=O)Nc3ccccc32)cc1	-1%	-3	-1%	9%	7%	-2
Cc1cc(C(=O)Cn2nc(C(=O)O)c3ccccc3c2=O)c(C)n1CC(F)(F)F	-5%	189*	-11%	0%	-1%	36*
Cc1ccccc1-n1c(SCC(=O)O)nc2sc3c(c2c1=O)CCCC3	-9%	2	-31%	2%	0%	-9
CC/C(=N/NC(=O)c1ccccc1)c1ccc(OCCN2CCOCC2)cc1	-13%	80*	-7%	3%	40%	70*
O=C(NCc1cccnc1)NC1(C(F)(F)F)Oc2ccccc2O1	-1%	-7	-17%	-5%	4%	-2
CN1CCN(/N=C/c2nc(-c3ccc(Cl)cc3)n3ccccc23)CC1	9%	39*	69%	0%	5%[2.32 µM]	32*
COc1ccc(CN2CC(C(=O)NCCCOC(C)C)CC2=O)cc1 (centres undefined)	?	-23	1%	-1%	-5%	-2
O=C(NCC1CCCO1)c1sc2cc(Cl)ccc2c1Cl (centres undefined)	?	76*	39%	-16%	-2%	54*
COc1ccc(Cl)cc1NC(=O)CCc1ccccc1	6%	-8	-14%	-7%	14%	-2
CCOC(=O)C1=C(C)N(C)C(C)=C(C(=O)OCC)C1c1ccccn1	2%	-1	71%	2%	-3%	-1
CC(=O)Nc1ccc(/C(C)=N\NC(=O)c2ccc(-c3ccccc3)cc2)cc1	3%	7	-24%	-1%	·	12
COc1ccc(OCCCC(=O)NCCc2nc3ccccc3[nH]2)cc1	4%	-6	-2%	-1%	-15%	-3
CCc1nnc(NC(=O)C2Cc3ccccc3C(=O)O2)s1 (centres undefined)	?	-8	-9%	-8%	19%	-2
C/C(=N\NC(=O)c1ccncc1)c1cccc(NC(=O)c2ccc(Cl)s2)c1	-5%	77*	-34%	?	79%	31*
Cc1ccnc(SCC(=O)N2CCc3ccccc32)n1	-4%	73*	-4%	1%	-17%	32*
